These results are taken from PubChem BioAssay (NCI).

About 79,000 compounds went through this panel and 15% of them were active in at least one assay; those are over-represented in the sample as a whole. A number with no mark means an inactive call. Activity calls are given as the source filed them. Rule as the data show it: active = growth inhibition above about 70%; inactive = the rest.

Test [1] is described as follows: NCI Yeast Anticancer Drug Screen. Data for the rad50 strain (AID 155).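 Also: 0% = growth of vehicle-only cultures of the same strain.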 The note with it: S. cerevisiae rad50 strain growth inhibition; at 50.0 µM; active compounds read high. The method in brief: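 Relative growth inhibition (compound vs vehicle) was measured in yeast with a defined repair-gene alteration.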
Test [2] is described as follows: NCI Yeast Anticancer Drug Screen. Data for the mec2-1 strain (AID 157). The note with it: S. cerevisiae mec2-1 strain, at 50.0 µM, active compounds read high. The method in brief:
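Using mec2-1 yeast: add compound, measure growth, express inhibition versus vehicle-treated cultures.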

Test [3] can be described thus: NCI Yeast Anticancer Drug Screen. Data for the sgs1 mgt1 strain (AID 161).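 Also: 0% = growth of cultures given vehicle only.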 Particulars: S. cerevisiae sgs1 mgt1 strain, at 50.0 µM, active compounds read high. The method in brief:
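This yeast growth screen uses a strain with defined DNA-repair lesions; compound-treated growth is compared with vehicle-treated growth.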

Test [4] in a line: NCI Yeast Anticancer Drug Screen. Data for the cln2 rad14 strain (AID 165).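 Also: 0% = growth equal to vehicle treated cultures.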 The note with it: S. cerevisiae cln2 rad14 strain, at 50.0 µM, active compounds read high. The method in brief:
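Yeast strain cln2 rad14, bearing defects in cell cycle control and DNA repair, serves as the test system; values reflect growth inhibition compared with vehicle.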

Test [5] can be described thus: NCI Yeast Anticancer Drug Screen. Data for the bub3 strain (AID 167). Particulars: S. cerevisiae bub3 mutant strain, at 50.0 µM, active compounds read high. The method in brief: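 Screening used yeast with an engineered genetic alteration affecting cell cycle control. Compound-exposed cultures were compared with vehicle cultures, and reduced growth was taken as inhibition.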

The nature of test [6]: NCI Yeast Anticancer Drug Screen. Data for the mlh1 rad18 strain (AID 175). The note with it: S. cerevisiae mlh1 rad18 strain growth inhibition; at 50.0 µM; active compounds read high. The method in brief: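 Steps: expose repair-defective yeast to compound; measure growth; express inhibition against vehicle-treated controls.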

For the compound `O=C(O)c1cc(C(=O)O)cc(S(=O)(=O)NCCO)c1`, the growth inhibition is 3.05% in test [1]; -10.5% in test [2]; 2.1% in test [3]; -30.2% in test [4]; 3% in test [5]; 5.1% in test [6].

For `CCOC(=O)c1cc(C)nc2ccc(Br)cc12`, the growth inhibition in test [1] is -3.2%; in test [2], 3.45%; in test [3], -11.2%; in test [4], -5.85%; in test [5], 4.2%; in test [6], -11.7%.

Consider `CC12CC(=O)NC(=O)N1CCS2` (stereo not given), for which the growth inhibition in test [1] was 3.7%; in test [2], 5.6%; in test [3], -1.85%; in test [4] it was -20.7%; in test [5] it was -13.7%; in test [6], -6.15%.

For `O=C(NNC1=NCCCCN1)Nc1ccc(Cl)cc1`, the growth inhibition in test [1] is 20.9%; in test [2], 6.8%; in test [3], 26.4%; in test [4], 7.4%; in test [5] it was 16.6%; in test [6], 5.95%.

Consider `CN(CC(N)=O)C(=O)c1cnc2ccccc2c1`, for which the growth inhibition in test [1] was 9.65%; in test [2], 18.6%; in test [3], -1.05%; in test [4], 8.05%; in test [5] it was 14.1%; in test [6] it was 0.4%.

Take `Cc1ccc(NC(=O)Nc2cccc(Cl)c2)cc1C`: the growth inhibition in test [1] was -0.1%; in test [2], 5.05%; in test [3], -4.95%; in test [4] it was -17.2%; in test [5], 5.1%; in test [6] it was -16.6%.

On to `NC(=O)C1CCN(S(=O)(=O)c2ccccc2)CC1`, for which the growth inhibition in test [1] is -0.85%; in test [2], -9.1%; in test [3], 8.55%; in test [4], -37.6%; in test [5], -1.5%; in test [6], -18.4%.

Take `NC1=NC2(COC(c3ccccc3)(c3ccccc3)c3ccccc3)OC(COC(c3ccccc3)(c3ccccc3)c3ccccc3)C(O)C2O1` (stereo not given): the growth inhibition was 28.4% in test [1]; -5.4% in test [2]; 30.6% in test [3]; 5.25% in test [4]; 34.4% in test [5]; 13.4% in test [6].

As for `c1ccc2cc(B(c3cccc4ccccc34)c3cccc4ccccc34)ccc2c1`, the growth inhibition in test [1] was 14%; in test [2], -8.75%; in test [3] it was -8.4%; in test [4], -25.6%; in test [5], -2.25%; in test [6] it was -23.9%.

Turning to `CCOC(=O)NC(=O)c1cn(CCN2CCN(C(=O)NCCCCCCNC(=O)N3CCN(CCn4cc(C(=O)NC(=O)OCC)c(=O)n(CCN(CC)CC)c4=O)CC3)CC2)c(=O)n(CCC(CC)CC)c1=O`, the growth inhibition in test [1] is -10.1%; in test [2], 8.7%; in test [3] it was -6.65%; in test [4], -20.9%; in test [5], 2.5%; in test [6], -31.5%.

Turning to `COCCOC(=O)c1ccccc1O`, the growth inhibition in test [1] is 5.45%; in test [2], 13.8%; in test [3], 13.8%; in test [4] it was 2.95%; in test [5], -13.2%; in test [6], -1.25%.

For `CN(C)C1=C(c2ccccc2)C(=O)C(c2ccccc2)=C1c1ccccc1`, the growth inhibition was 39.8% in test [1]; 3.25% in test [2]; 22.1% in test [3]; -32.3% in test [4]; 7.05% in test [5]; 13.3% in test [6].

Take `CCOC(=O)C(F)C(C)=O` (stereo not given): the growth inhibition in test [1] was 92% (active); in test [2], 94.5% (active); in test [3], 56.2%; in test [4], 97.4% (active); in test [5] it was 99.5% (active); in test [6], 91.8% (active).

As to `CCC(C#N)C1=CCCCCC1` (stereo not given), the growth inhibition was 31.8% in test [1]; 3.75% in test [2]; 19.4% in test [3]; 11.7% in test [4]; 4.6% in test [5]; 20.6% in test [6].

Regarding `O=c1[nH]cnc2c1cnn2Cc1ccccc1`, the growth inhibition is 4.1% in test [1]; -4.85% in test [2]; 1.2% in test [3]; 2.1% in test [4]; 26.1% in test [5]; 1.95% in test [6].

For the compound `CC1=NN(c2ccccc2)C(=O)/C1=C\c1ccc([N+](=O)[O-])cc1`, the growth inhibition in test [1] is 25.9%; in test [2], 29.1%; in test [3] it was 28.4%; in test [4], 18.9%; in test [5] it was 18.4%; in test [6] it was 19.5%.

Regarding `COc1ccc(CNc2nc3ccccc3nc2C(=O)O)cc1OC`, the growth inhibition is 1.9% in test [1]; 18.6% in test [2]; 4.4% in test [3]; 7.25% in test [4]; 9% in test [5]; -12.5% in test [6].

In the case of `CCC(C(O)C(C)C)[N+](=O)[O-]` (stereo not given), the growth inhibition in test [1] was 14.2%; in test [2], 1.45%; in test [3], 6.35%; in test [4], -6.5%; in test [5], 0.05%; in test [6] it was 3.3%.

`CC(=O)OC1C=CC2Oc3ccc(C)cc3C1(C)O2` (stereo not given): the growth inhibition in test [1] is 12.8%; in test [2], -4.05%; in test [3] it was 14.4%; in test [4], 28.2%; in test [5], 23.6%; in test [6] it was 34.9%.

Turning to `CCc1c(Cl)c(Cl)c(Cl)c(Cl)c1Cl`, the growth inhibition in test [1] was 2.95%; in test [2], 2.35%; in test [3], 4.15%; in test [4], -42.5%; in test [5] it was -2.9%; in test [6] it was 13.8%.
